Experimental findings from PubChem BioAssay (NCI) are described below.

Holding throughout (test): NCI-60 one-dose screen, 48 h (100 = growth as untreated, 0 = no growth, -100 = all killed)
One test concerns SK-MEL-2 melanoma. The settings on record: 10 µM.
Another test deals with EKVX NSCLC. As to conditions: 10 µM.
For the next test, the system named is SN12C renal. As to conditions: 10 µM.
The next test concerns UO-31 renal. As to conditions: 10 µM.
The next test relates to TK-10 renal. As to conditions: 10 µM unless noted.
For another test, the system named is ACHN renal. As to conditions: 10 µM.
The next test has as its system CAKI-1 renal. As to conditions: 10 µM.
In another test the test system is A498 renal. As to conditions: 10 µM.
Another test relates to CCRF-CEM leukemia. The settings on record: 10 µM.
Another test concerns MOLT-4 leukemia. As to conditions: 10 µM.

This is part of a sample that, as a whole, favours compounds with a hit. Of some 83,000 tested, about 20% had one in any assay.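 Cell lines were cultured in 96-well plates, exposed to a single compound concentration, and assessed for percent growth 48 hours later.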 A number with no mark means an inactive call. Activity calls are given as the source filed them. How the source made its calls: active means growth percent below 10; inactive means the rest.

With `CC(=O)OCC(=O)[C@@]1(O)CC[C@H]2[C@@H]3CC[C@@H]4C[C@H](O)CC[C@]4(C)[C@H]3C(=O)C[C@@]21C`, the growth in the test on SK-MEL-2 melanoma was 101%; with EKVX NSCLC, 98.4%; with SN12C renal, 102%; in the test on UO-31 renal it was 96.3%; in the test on TK-10 renal it was 110%; in the test on ACHN renal, 107%. Besides, the growth is 89.4% in the test on CAKI-1 renal, 91.8% with A498 renal, 74% in the test on CCRF-CEM leukemia and 79.8% in the test on MOLT-4 leukemia.

In the case of `O=C1C=CC2=C3c4cc(O)c(O)cc4CC3(O)COC2=C1O` (configuration not stated), the growth in the test with SK-MEL-2 melanoma was 87.3%; with EKVX NSCLC, 101%; with SN12C renal, 104%; in the test on UO-31 renal, 86.6%; in the test with TK-10 renal, 101%; with ACHN renal, 111%. The growth was 111% in the test with CAKI-1 renal, 99.1% in the test on A498 renal, 104% in the test on CCRF-CEM leukemia and 103% with MOLT-4 leukemia.

For `CCOc1ccccc1/C=N/Nc1nc2ccccc2o1`, the growth with SK-MEL-2 melanoma is 91.3%; in the test on EKVX NSCLC, 101%; in the test with SN12C renal, 92.2%; in the test on UO-31 renal, 86.5%; in the test with TK-10 renal it was 104%; in the test on ACHN renal, 103%. Moreover, the growth is 110% in the test on CAKI-1 renal, 92.1% with A498 renal, 95.8% in the test with CCRF-CEM leukemia and 81.7% in the test with MOLT-4 leukemia.

For the compound `CC(C)COC(=O)COC(=O)OCCOCCOC(=O)OCC(=O)OCC(C)C`, the growth in the test with SK-MEL-2 melanoma is 94.2%; with EKVX NSCLC, 119%; with SN12C renal it was 97.9%; in the test on UO-31 renal, 89.8%; in the test with TK-10 renal it was 91.9%; with ACHN renal it was 95.7%. The figures for the growth in the test with CAKI-1 renal, with A498 renal and in the test with CCRF-CEM leukemia were 116%, 99.9% and 106%, respectively.

As to `CC(C)CCOC(=O)c1ccccc1`, the growth is 106% in the test on SK-MEL-2 melanoma; 110% in the test on EKVX NSCLC; 102% in the test with SN12C renal; 92% with UO-31 renal; 101% in the test on TK-10 renal; 111% in the test on ACHN renal. Further, the growth in the test on CAKI-1 renal was 97.1%; in the test with A498 renal it was 97.7%; with CCRF-CEM leukemia it was 109%; in the test on MOLT-4 leukemia, 98.7%.

Turning to `O=C(O)C(O)c1ccccc1` (configuration not stated), the growth in the test on SK-MEL-2 melanoma is 104%; with EKVX NSCLC it was 99.9%; in the test with SN12C renal, 106%; in the test on UO-31 renal, 84.5%; with TK-10 renal it was 103%; in the test with ACHN renal, 103%. The growth with CAKI-1 renal is 96.8%; with A498 renal it was 93.9%; in the test on CCRF-CEM leukemia, 106%; with MOLT-4 leukemia, 102%.

As for `CCOC(=O)c1[nH]c(C)c(C(=O)O)c1C`, the growth with SK-MEL-2 melanoma was 124%; in the test with EKVX NSCLC it was 105%; with SN12C renal, 99.5%; in the test with UO-31 renal it was 84.7%; with TK-10 renal, 104%; with ACHN renal it was 102%. Further, the growth in the test with CAKI-1 renal was 97.3%; in the test on A498 renal, 102%; with CCRF-CEM leukemia, 89.6%; with MOLT-4 leukemia, 91.9%.

`O=C(CC(=O)c1ccccc1O)c1ccccc1`: the growth in the test with SK-MEL-2 melanoma is 131%; in the test on EKVX NSCLC, 76.8%; in the test on SN12C renal it was 85.7%; in the test on UO-31 renal it was 87.3%; in the test on TK-10 renal, 87.8%; in the test on ACHN renal it was 99%. Besides, the values for the growth with CAKI-1 renal and in the test with A498 renal were 92.2% and 98.6%, respectively.

Turning to `CCOC(=O)/C(=C/c1ccc(OC)cc1)N(CC)CC`, the growth was 103% with SK-MEL-2 melanoma; 106% with EKVX NSCLC; 102% in the test on SN12C renal; 92.9% with UO-31 renal; 107% in the test with TK-10 renal; 113% in the test with ACHN renal. For the same compound, the growth in the test on CAKI-1 renal was 103%; with A498 renal, 109%; in the test with CCRF-CEM leukemia, 100%; in the test on MOLT-4 leukemia, 99%.

`Nc1ccc(C(=O)c2ccc(N)c(Br)c2)cc1Br`: the growth with SK-MEL-2 melanoma is 8.1% (active); in the test with EKVX NSCLC, 50.9%; in the test on SN12C renal, 29.2%; in the test on UO-31 renal, 58.8%; in the test on TK-10 renal, 22.5%; in the test with ACHN renal, 33.4%. For the same compound, the growth in the test with CAKI-1 renal is 42.9%; in the test with A498 renal it was 28.6%; with CCRF-CEM leukemia, 13.4%; in the test with MOLT-4 leukemia, 35.5%.

Regarding `O=C1OC[C@H]2[C@H](c3ccc(O)c(O)c3)c3cc(O)c(O)cc3C[C@H]12`, the growth in the test with SK-MEL-2 melanoma is 26.4%; with EKVX NSCLC, 152%; in the test on SN12C renal, 110%; with UO-31 renal, 47.2%; with TK-10 renal, 118%; with ACHN renal, 112%. The growth with CAKI-1 renal is 136%; in the test on A498 renal, 134%; in the test with CCRF-CEM leukemia it was 205%; with MOLT-4 leukemia, 281%.

With `CCN(CC)CCNc1ccc(CO)c2sc3ccccc3c(=O)c12`, the growth in the test on SK-MEL-2 melanoma is 45.4%; in the test with EKVX NSCLC, 65.6%; in the test on SN12C renal it was 37.5%; with UO-31 renal it was 25.5%; in the test on TK-10 renal, 46.4%; in the test on ACHN renal it was 20.4%. The growth with CAKI-1 renal was 43.2%; with A498 renal, -17.9% (active); with CCRF-CEM leukemia, 37%; in the test with MOLT-4 leukemia, 8.97% (active).

Regarding `COc1ccc(OC)c(/C=C2\CCc3ccccc3C2=O)c1`, the growth in the test on SK-MEL-2 melanoma is 43.1%; in the test with EKVX NSCLC, 50%; in the test on SN12C renal, 61.7%; in the test on UO-31 renal, 61.1%; in the test with TK-10 renal, 89.5%; in the test with ACHN renal, 52.7%. The growth is 39.1% in the test on CAKI-1 renal, 20.2% with A498 renal, 28.3% in the test on CCRF-CEM leukemia and 23% in the test with MOLT-4 leukemia.

Take `CCOc1ccc(Br)cc1/C=N\N=C\c1cc(Br)ccc1OCC`: the growth is 109% in the test on SK-MEL-2 melanoma; 107% with EKVX NSCLC; 102% with SN12C renal; 88.8% in the test with UO-31 renal; 111% in the test on TK-10 renal; 104% in the test with ACHN renal. Further, the growth in the test with CAKI-1 renal is 90.8%; in the test with A498 renal, 141%; with CCRF-CEM leukemia it was -3.92% (active); in the test with MOLT-4 leukemia, 102%.

For `Cc1nc2ccccc2c2nnc(SCC(=O)N(Cc3ccccc3)c3ccccc3)n12`, the growth in the test on SK-MEL-2 melanoma is 51.2%; in the test on EKVX NSCLC, 76.6%; with SN12C renal it was 100%; in the test with UO-31 renal it was 89%; with TK-10 renal it was 189%; in the test on ACHN renal it was 92.8%. Further, the growth in the test on CAKI-1 renal is 71.3%; in the test on A498 renal, -16.6% (active); in the test with CCRF-CEM leukemia it was 85.4%; with MOLT-4 leukemia, 93.1%.
